About 800 (0.36%) of roughly 220,000 compounds were called active.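 Rule for the calls: active = inhibition above about 30% (limit read from the data); inactive = the rest.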 The sample as a whole holds a higher share of actives than the screen did.

For the experiment, the target named is Eukaryotic translation initiation factor 4E (Mus musculus) + Eukaryotic translation initiation factor 4 gamma 1 (Homo sapiens) (UniProt P63073+Q04637). Description: blockers of eIF4G binding by eIF4E – biochemical, uHTS, TR-FRET, eIF4GI fragment, primary screen (AID 782).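 Note: 0% = full FRET control wells and 100% = background wells lacking eIF4GI fragment.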 The following applies: TR-FRET eIF4E-eIF4GI(517-606) binding, 2 h; at 21.7 µM; hits give high values.
Sequence of Eukaryotic translation initiation factor 4E (Mus musculus) + Eukaryotic translation initiation factor 4 gamma 1 (Homo sapiens) (P63073 whole entry, looked up, the tested form may be a part): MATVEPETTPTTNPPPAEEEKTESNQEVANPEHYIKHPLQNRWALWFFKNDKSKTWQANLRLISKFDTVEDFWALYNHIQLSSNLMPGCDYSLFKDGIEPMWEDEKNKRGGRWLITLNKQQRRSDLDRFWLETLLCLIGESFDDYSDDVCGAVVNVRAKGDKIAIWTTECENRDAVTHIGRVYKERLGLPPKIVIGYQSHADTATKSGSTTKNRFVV
Sequence of Eukaryotic translation initiation factor 4E (Mus musculus) + Eukaryotic translation initiation factor 4 gamma 1 (Homo sapiens) (Q04637 whole entry, looked up, the tested form may be a part): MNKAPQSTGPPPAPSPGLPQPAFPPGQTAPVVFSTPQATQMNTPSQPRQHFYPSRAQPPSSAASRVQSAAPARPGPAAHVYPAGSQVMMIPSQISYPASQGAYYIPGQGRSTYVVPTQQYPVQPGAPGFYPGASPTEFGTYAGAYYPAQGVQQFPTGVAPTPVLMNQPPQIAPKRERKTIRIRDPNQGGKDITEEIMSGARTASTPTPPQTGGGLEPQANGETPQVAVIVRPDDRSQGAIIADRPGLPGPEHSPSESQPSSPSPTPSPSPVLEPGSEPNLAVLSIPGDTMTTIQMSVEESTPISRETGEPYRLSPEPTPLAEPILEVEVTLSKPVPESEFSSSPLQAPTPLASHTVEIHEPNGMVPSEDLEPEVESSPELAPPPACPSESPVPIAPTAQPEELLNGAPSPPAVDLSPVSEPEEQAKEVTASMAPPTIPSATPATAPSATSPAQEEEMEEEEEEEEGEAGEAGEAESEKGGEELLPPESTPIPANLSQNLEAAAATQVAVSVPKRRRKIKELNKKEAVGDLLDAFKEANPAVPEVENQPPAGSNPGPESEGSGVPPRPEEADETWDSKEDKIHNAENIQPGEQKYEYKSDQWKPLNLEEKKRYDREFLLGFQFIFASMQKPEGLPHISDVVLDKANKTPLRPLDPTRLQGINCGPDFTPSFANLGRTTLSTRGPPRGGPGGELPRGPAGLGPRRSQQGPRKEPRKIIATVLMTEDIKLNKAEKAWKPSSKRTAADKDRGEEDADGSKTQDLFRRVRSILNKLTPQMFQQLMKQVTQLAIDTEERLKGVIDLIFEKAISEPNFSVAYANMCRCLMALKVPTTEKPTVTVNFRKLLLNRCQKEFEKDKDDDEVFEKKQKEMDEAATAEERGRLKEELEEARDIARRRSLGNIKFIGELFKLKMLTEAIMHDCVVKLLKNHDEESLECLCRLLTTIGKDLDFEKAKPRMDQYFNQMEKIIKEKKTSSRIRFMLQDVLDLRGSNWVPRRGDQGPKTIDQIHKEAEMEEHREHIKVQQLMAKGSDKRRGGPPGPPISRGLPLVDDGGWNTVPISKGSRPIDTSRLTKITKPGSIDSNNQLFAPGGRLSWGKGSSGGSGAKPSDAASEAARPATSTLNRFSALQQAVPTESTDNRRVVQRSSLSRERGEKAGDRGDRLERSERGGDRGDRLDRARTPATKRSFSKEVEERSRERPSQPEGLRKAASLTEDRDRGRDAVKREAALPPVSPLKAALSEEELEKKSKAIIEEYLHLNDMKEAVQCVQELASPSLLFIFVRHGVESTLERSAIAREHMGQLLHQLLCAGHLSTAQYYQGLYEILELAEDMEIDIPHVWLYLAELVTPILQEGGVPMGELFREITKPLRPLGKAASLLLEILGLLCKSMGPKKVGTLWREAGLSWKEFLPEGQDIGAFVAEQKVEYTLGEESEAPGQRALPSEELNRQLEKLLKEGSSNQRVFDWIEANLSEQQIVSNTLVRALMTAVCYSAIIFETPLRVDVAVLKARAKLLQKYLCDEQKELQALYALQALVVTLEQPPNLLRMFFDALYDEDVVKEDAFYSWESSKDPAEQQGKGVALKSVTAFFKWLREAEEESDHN
As for `CC1(C)Cc2c(C#N)c(N3CCNCC3)nc(-c3ccco3)c2CS1`, the inhibition is -1.83% (inactive). In the case of `CC(=NCC1CCCO1)c1c(O)n(-c2ccccc2)c(=O)[nH]c1=O` (stereo not given), the inhibition is 58.1% (active).

With `Cc1ccc(-n2c(O)c(C=NCC3CCCO3)c(=O)[nH]c2=O)c(C)c1` (stereo not given), the inhibition was -0.86% (inactive). Next, `CCC(=NCCc1ccccc1)c1c(O)n(C2CCCCC2)c(=O)[nH]c1=O`: -4.4% (inactive); `COc1ccc(NC(=O)N2CCC3(CC2)OCCO3)c(OC)c1`: 1.55% (inactive).

The inhibition is the drop in the measured response relative to a control, in per cent.
